From PubChem BioAssay (EPA / NIEHS)
Records with an inconclusive call do not appear. The source made the active and inactive calls. Rule for the calls, unless noted: active = hit-call score of the fitted dose curve at least 0.9, where 1 is the maximum; inactive = score below 0.9.

Key:
[1] = target: Paired box protein Pax-6 (Homo sapiens) (UniProt P26367); assay: ATG_Pax6_CIS: Attagene CIS-FACTORIAL HepG2 Assay for human Paired Box 6 (PAX6) (AID 2282956); details: HepG2 CIS-FACTORIAL PAX6 reporter transcription, RNA readout; actives raise or lower the signal
How it was run: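 HepG2 cells transiently transfected with multiplexed cis-promoter reporter units (endogenous TF activity) were dosed for 24 h. Reporter mRNA was quantified by RT-PCR, 6-FAM labeling, HpaI digestion and capillary electrophoresis; bidirectional fitting versus DMSO baseline.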

[2] = ATG_PXRE_CIS: Attagene CIS-FACTORIAL HepG2 Assay for human Pregnane X Receptor Element (PXRE) (AID 2282957); details: HepG2 Attagene CIS-FACTORIAL PXRE reporter, mRNA; actives raise or lower the signal
How it was run: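 HepG2 cells transiently transfected with cis-element-driven multiplexed reporter units; after 24 h chemical exposure, reporter mRNA measured by RT-PCR, 6-FAM labelling, HpaI digestion and capillary electrophoresis. Bidirectional fitting relative to DMSO.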

[3] = ATG_PPRE_CIS: Attagene CIS-FACTORIAL HepG2 Assay for human Peroxisome Proliferator-activated Response Element (PPRE) (AID 2282958); details: HepG2 PPRE cis-element reporter, Attagene transcription factor profiling; actives raise or lower the signal
How it was run: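 HepG2 cells are transiently transfected with multiplexed cis-promoter reporter units to report endogenous PPAR activity. After 24 h dosing, reporter mRNA is read by RT-PCR and capillary electrophoresis. Fitting is bidirectional against DMSO.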

[4] = ATG_RORE_CIS: Attagene CIS-FACTORIAL HepG2 Assay for human RAR-related Orphan Receptor Element (RORE) (AID 2282959); details: HepG2 Attagene cis-factorial RORE reporter, mRNA; actives raise or lower the signal
How it was run: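 HepG2 cells carrying transiently transfected cis-regulated reporter units; RORE-driven reporter mRNA quantified 24 h post-dosing by RT-PCR, 6-FAM primer extension, HpaI digestion and capillary electrophoresis. Bidirectional fit versus DMSO.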

[5] = ATG_Sox_CIS: Attagene CIS-FACTORIAL HepG2 Assay for human SRY-box transcription factor (SOX) (AID 2282960); details: HepG2 Attagene cis-factorial SOX reporter, mRNA; actives raise or lower the signal
How it was run: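 HepG2 cells transiently transfected with multiple cis-regulated reporter units, then dosed for 24 h. Reporter mRNA quantified by RT-PCR, fluorescent labelling, HpaI digestion and capillary electrophoresis; bidirectional fit versus DMSO.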

[6] = target: Transcription factor Sp1 (Homo sapiens) (UniProt P08047); assay: ATG_Sp1_CIS: Attagene CIS-FACTORIAL HepG2 Assay for human Specificity Protein 1 (Sp1) (AID 2282961); details: HepG2 Sp1 cis-reporter transcription, actives raise or lower the signal
How it was run: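 HepG2 cells transiently transfected with multiplexed cis-regulated reporter constructs, chemical exposure 24 h. Reporter mRNA quantified by RT-PCR with capillary electrophoresis; bidirectional fit relative to DMSO.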

[7] = ATG_SREBP_CIS: Attagene CIS-FACTORIAL HepG2 Assay for human Sterol Regulatory Element Binding (SREBP) (AID 2282962); details: HepG2 Attagene cis-factorial SREBP reporter, mRNA; actives raise or lower the signal
How it was run: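 HepG2 cells transiently transfected with multiplexed cis-element reporter units report endogenous transcription factor activity. After 24 h of chemical exposure, reporter mRNA was quantified by RT-PCR, 6-FAM labelling, HpaI digestion and capillary electrophoresis; bidirectional fits used DMSO as baseline.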

[8] = target: Signal transducer and activator of transcription 3 (Homo sapiens) (UniProt P40763); assay: ATG_STAT3_CIS: Attagene CIS-FACTORIAL HepG2 Assay for human Signal Transducer and Activator of Transcription 3 (STAT3) (AID 2282963); details: HepG2, Attagene cis-factorial STAT3 reporter transcription; actives raise or lower the signal
How it was run: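 HepG2 cells transiently transfected with multiple cis-element-driven reporter units report endogenous transcription factor activity. After 24 h compound exposure, reporter mRNA is measured by RT-PCR, 6-FAM labelling, HpaI digestion and capillary electrophoresis. Fitted bidirectionally versus DMSO.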

[9] = ATG_TA_CIS: Attagene CIS-FACTORIAL HepG2 Assay for human TA Basal Promoter (AID 2282964); details: HepG2 Attagene CIS-factorial TA basal promoter reporter; actives raise or lower the signal
How it was run: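 Fluorescence from labelled RT-PCR reporter fragments, separated by capillary electrophoresis, gives the signal. Cells: HepG2 transiently carrying multiple reporter units, 24 h chemical dosing. Gain or loss relative to DMSO.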

[10] = ATG_TCF_b_cat_CIS: Attagene CIS-FACTORIAL HepG2 Assay for human T-Cell-Factor with beta-catenin (TCF/b-cat) (AID 2282965); details: HepG2 TCF/beta-catenin cis-reporter transcription, actives raise or lower the signal
How it was run: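 HepG2 cells transiently transfected with cis-promoter-driven multiplexed reporter units; reporter mRNA measured 24 h after dosing by RT-PCR, FAM labelling, HpaI digestion and capillary electrophoresis. Bidirectional fitting relative to DMSO baseline.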

[11] = ATG_TAL_CIS: Attagene CIS-FACTORIAL HepG2 Assay for human TAL Basal Promoter (AID 2282966); details: HepG2 Attagene cis-factorial TAL promoter reporter; actives raise or lower the signal;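 note: background control endpoint measuring basal TAL promoter reporter mRNA not a specific factor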
How it was run: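 HepG2 cells transiently transfected with multiplexed cis-promoter reporter units, dosed 24 h. Reporter mRNA quantified by RT-PCR, 6-FAM labelling, HpaI digestion and capillary electrophoresis; TAL basal promoter serves as background control, fitted bidirectionally versus DMSO.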

[12] = ATG_TGFb_CIS: Attagene CIS-FACTORIAL HepG2 Assay for human Transforming Growth Factor (TGF) (AID 2282967); details: HepG2 Attagene CIS TGFb reporter, mRNA transcription; actives raise or lower the signal
How it was run: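 Bidirectional fitting relative to DMSO gave the endpoint. Underlying data: reporter mRNA from HepG2 cells carrying transiently transfected cis-regulated reporter constructs, harvested 24 h after dosing and analyzed by RT-PCR and capillary electrophoresis.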

[13] = ATG_VDRE_CIS: Attagene CIS-FACTORIAL HepG2 Assay for human Vitamin D Receptor Element (VDRE) (AID 2282968); details: HepG2 VDRE cis-reporter transcription, actives raise or lower the signal
How it was run: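 Transiently transfected HepG2 cells carrying cis-regulated reporter transcription units were exposed for 24 h. Reporter mRNA was measured by RT-PCR with fluorescent labelling and capillary electrophoresis, and fitted in both directions against DMSO.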

[14] = target: Nuclear receptor subfamily 1 group I member 3 (Homo sapiens) (UniProt Q14994); assay: ATG_CAR_TRANS: Attagene TRANS-FACTORIAL HepG2 Assay for human Constitutive Androstane Receptor (CAR) (AID 2282969; active = hit-call score of the fitted dose curve at least 0.9, where 1 is the maximum;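 note: activators raise reporter mRNA above DMSO so AC50 marks induction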); details: HepG2 Attagene TRANS-FACTORIAL CAR reporter
How it was run: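 HepG2 cells transiently transfected with GAL4-UAS reporter units; TRANS format reads activity of exogenous chimeric NR-Gal4 protein. After 24 h dosing, reporter mRNA quantified by RT-PCR, 6-FAM labelling and capillary electrophoresis; gain of signal fitted against DMSO.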

[15] = target: X-box-binding protein 1 (Homo sapiens) (UniProt P17861); assay: ATG_Xbp1_CIS: Attagene CIS-FACTORIAL HepG2 Assay for human X-box Binding Protein 1 (XBP1) (AID 2282972); details: HepG2 XBP1 cis-element reporter, Attagene multiplex; actives raise or lower the signal
How it was run: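 HepG2 cells transiently transfected with cis-regulated multiple reporter transcription units; endogenous transcription factor activity measured 24 hours after chemical dosing. Reporter mRNA quantified by RT-PCR, 6-FAM primer extension, HpaI digestion and capillary electrophoresis; bidirectional fitting versus DMSO.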

[16] = ATG_M_19_TRANS: Attagene TRANS-FACTORIAL HepG2 Assay for M19 Transcription Factor (Internal Marker) (AID 2282974; active = hit-call score of the fitted dose curve at least 0.9, where 1 is the maximum); details: HepG2 Attagene TRANS-FACTORIAL M19 internal marker reporter
How it was run: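 HepG2 transiently transfected with GAL4-UAS multiplex reporter constructs, exposed 24 h; reporter RNA quantified by RT-PCR, 6-FAM labeling, HpaI digestion and capillary electrophoresis; internal background marker fitted upward versus DMSO.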

[17] = ATG_GAL4_TRANS: Attagene TRANS-FACTORIAL HepG2 Assay for GAL4 (Internal Marker) (AID 2282976; active = hit-call score of the fitted dose curve at least 0.9, where 1 is the maximum); details: HepG2 Attagene TRANS GAL4 internal marker reporter
How it was run: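 Background-control readout: GAL4-UAS reporter transcript in transiently transfected HepG2 cells after 24 h compound exposure. Measured by RT-PCR, 6-FAM primer extension, HpaI digest and capillary electrophoresis; gain-of-signal fit versus DMSO.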

[18] = target: Steroid hormone receptor ERR1 (Homo sapiens) (UniProt P11474); assay: ATG_ERRa_TRANS: Attagene TRANS-FACTORIAL HepG2 Assay for human Estrogen-Related Receptor alpha (ERRa) (AID 2282971; active = hit-call score of the fitted dose curve at least 0.9, where 1 is the maximum); details: HepG2 Attagene TRANS reporter, ERRa transactivation
How it was run: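 HepG2 cells transiently transfected with GAL4-UAS reporter units and chimeric NR-Gal4 constructs; after 24 hour compound incubation, reporter mRNA quantified by RT-PCR, fluorescent labelling and capillary electrophoresis, gain of signal versus DMSO.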

[19] = target: Estrogen-related receptor gamma (Homo sapiens) (UniProt P62508); assay: ATG_ERRg_TRANS: Attagene TRANS-FACTORIAL HepG2 Assay for human Estrogen-Related Receptor gamma (ERRg) (AID 2282977; active = hit-call score of the fitted dose curve at least 0.9, where 1 is the maximum;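 note: hits increase reporter signal over DMSO so potencies reflect activators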); details: HepG2 Attagene TRANS reporter, ERRg transactivation
How it was run: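 Transfect HepG2 with multiple GAL4-UAS reporter transcription units; dose chemicals 24 h; isolate RNA, reverse-transcribe with oligo(dT), PCR-amplify, label with 6-FAM, digest with HpaI; size fragments by capillary electrophoresis. DMSO serves as negative control.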

Measured: AC50

Estrogen-related receptor gamma (Homo sapiens), sequence (P62508 whole entry, looked up, the tested form may be a part): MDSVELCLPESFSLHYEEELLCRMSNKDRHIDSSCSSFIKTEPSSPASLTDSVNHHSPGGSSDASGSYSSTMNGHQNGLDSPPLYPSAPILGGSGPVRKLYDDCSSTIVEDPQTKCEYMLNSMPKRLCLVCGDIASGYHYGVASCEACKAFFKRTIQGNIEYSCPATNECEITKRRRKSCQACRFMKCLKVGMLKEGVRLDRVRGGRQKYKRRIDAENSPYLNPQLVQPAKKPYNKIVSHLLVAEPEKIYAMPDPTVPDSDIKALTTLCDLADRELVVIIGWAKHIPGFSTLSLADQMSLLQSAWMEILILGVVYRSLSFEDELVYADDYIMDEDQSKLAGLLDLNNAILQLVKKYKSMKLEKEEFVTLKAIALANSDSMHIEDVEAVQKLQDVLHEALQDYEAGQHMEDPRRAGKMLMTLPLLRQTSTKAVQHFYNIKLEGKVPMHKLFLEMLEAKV
Paired box protein Pax-6 (Homo sapiens), sequence (P26367 whole entry, looked up): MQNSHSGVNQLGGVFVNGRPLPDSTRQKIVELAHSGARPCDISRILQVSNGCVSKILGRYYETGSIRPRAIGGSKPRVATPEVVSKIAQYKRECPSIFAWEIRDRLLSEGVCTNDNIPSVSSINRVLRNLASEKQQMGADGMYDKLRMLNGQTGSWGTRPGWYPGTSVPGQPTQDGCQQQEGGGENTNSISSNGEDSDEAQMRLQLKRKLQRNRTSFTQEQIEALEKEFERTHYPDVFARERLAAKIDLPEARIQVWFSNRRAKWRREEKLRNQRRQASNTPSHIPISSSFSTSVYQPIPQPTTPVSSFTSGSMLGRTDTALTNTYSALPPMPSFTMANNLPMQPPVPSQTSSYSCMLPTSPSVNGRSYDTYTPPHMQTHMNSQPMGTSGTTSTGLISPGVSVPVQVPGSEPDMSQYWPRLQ
Transcription factor Sp1 (Homo sapiens), sequence (P08047 whole entry, looked up): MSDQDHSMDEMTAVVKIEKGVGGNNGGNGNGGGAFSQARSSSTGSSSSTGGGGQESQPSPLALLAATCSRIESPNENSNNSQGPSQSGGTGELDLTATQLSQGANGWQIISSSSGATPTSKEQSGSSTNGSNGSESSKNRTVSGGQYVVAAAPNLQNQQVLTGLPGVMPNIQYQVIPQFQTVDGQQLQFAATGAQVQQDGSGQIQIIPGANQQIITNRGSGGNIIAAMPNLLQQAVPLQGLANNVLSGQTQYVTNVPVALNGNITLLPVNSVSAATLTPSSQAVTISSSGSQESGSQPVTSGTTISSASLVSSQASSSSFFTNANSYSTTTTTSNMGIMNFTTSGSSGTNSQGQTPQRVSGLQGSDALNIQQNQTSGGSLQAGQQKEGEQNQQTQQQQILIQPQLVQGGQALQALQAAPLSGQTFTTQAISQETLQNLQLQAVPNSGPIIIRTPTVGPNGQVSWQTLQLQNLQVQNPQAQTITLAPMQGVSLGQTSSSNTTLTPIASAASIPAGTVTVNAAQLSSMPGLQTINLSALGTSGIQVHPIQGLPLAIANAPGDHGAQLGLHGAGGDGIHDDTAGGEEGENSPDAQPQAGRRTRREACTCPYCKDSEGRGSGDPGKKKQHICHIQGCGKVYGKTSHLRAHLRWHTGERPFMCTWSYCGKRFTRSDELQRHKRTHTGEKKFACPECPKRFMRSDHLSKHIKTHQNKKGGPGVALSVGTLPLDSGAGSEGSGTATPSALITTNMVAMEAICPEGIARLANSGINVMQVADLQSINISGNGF
Steroid hormone receptor ERR1 (Homo sapiens), sequence (P11474 whole entry, looked up, the tested form may be a part): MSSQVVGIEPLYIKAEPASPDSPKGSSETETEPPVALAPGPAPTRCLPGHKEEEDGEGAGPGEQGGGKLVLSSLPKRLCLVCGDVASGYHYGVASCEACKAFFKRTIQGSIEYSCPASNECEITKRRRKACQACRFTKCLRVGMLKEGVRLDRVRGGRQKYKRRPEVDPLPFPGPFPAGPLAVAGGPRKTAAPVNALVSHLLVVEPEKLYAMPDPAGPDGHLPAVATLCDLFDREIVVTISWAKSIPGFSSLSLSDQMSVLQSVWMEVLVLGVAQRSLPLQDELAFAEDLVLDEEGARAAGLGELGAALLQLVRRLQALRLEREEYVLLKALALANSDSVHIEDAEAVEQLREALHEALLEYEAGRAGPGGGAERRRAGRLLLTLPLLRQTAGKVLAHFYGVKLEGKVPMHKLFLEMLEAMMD
Signal transducer and activator of transcription 3 (Homo sapiens), sequence (P40763 whole entry, looked up): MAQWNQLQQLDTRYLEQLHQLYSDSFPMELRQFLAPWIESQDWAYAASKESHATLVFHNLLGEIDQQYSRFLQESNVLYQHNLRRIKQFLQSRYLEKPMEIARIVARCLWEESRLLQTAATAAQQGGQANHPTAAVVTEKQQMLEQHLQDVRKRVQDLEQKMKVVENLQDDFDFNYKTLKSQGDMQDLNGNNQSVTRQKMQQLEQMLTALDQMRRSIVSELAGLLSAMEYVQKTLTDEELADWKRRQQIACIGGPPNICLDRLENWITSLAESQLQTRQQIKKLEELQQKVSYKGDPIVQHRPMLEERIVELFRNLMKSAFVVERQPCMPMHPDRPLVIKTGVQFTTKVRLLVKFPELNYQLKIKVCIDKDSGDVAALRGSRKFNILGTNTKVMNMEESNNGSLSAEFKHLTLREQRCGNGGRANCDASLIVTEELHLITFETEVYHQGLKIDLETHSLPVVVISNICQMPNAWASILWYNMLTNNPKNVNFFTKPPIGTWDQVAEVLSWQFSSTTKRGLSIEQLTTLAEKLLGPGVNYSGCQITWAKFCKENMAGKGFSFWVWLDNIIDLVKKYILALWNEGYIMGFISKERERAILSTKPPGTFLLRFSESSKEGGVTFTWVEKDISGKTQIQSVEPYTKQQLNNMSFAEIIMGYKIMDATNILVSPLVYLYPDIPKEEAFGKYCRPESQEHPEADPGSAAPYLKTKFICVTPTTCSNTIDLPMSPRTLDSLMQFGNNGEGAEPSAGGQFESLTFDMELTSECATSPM
X-box-binding protein 1 (Homo sapiens), sequence (P17861 whole entry, looked up): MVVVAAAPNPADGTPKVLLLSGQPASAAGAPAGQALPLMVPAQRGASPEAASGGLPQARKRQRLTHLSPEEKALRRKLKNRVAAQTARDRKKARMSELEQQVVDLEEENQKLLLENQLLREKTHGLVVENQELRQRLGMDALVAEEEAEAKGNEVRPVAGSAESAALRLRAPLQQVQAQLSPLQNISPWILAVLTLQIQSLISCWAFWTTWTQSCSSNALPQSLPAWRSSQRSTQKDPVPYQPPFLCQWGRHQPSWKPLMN
Nuclear receptor subfamily 1 group I member 3 (Homo sapiens), sequence (Q14994 whole entry, looked up, the tested form may be a part): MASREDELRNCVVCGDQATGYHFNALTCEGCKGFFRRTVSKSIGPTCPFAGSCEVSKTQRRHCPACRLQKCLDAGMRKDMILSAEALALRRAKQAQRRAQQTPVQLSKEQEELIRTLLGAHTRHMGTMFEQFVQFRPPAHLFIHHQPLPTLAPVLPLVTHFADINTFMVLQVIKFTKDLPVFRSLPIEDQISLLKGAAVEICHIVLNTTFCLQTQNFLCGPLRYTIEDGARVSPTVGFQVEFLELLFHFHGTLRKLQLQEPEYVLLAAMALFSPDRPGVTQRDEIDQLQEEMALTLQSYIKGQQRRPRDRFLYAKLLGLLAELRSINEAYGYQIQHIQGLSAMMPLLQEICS

CCCC(=O)OC(C)(C)Cc1ccccc1
active: [2] 27 µM | [3] 178 µM
not listed: [18] | [19]
inactive: all other assays above

O=C1OC2(c3ccccc31)c1ccc(O)c(Br)c1Oc1c2ccc(O)c1Br
active: [2] 15.9 µM | [13] 27.3 µM
not listed: [14] | [16] | [17] | [18] | [19]
inactive: all other assays above

Cc1ccc(-c2ccccc2)cc1
active: [2] 27.3 µM
not listed: [16] | [17] | [18] | [19]
inactive: all other assays above

CCCC(=O)c1ccccc1
inactive: all assays above

CCCCCCCCC=CCCCCCCCC1=NCCN1CCO
active: [2] 60.6 µM | [3] 0.261 µM | [8] 25.9 µM | [12] 0.666 µM
not listed: [14] | [17]
inactive: all other assays above

CCCCCCCCCCCC(=O)OC[C@@H](O)[C@H]1OC[C@H](O)[C@H]1O
not listed: [14]
inactive: all other assays above

NC1CCCCC1N (configuration not stated)
not listed: [16] | [17] | [19]
inactive: all other assays above

N#Cc1ccc(CC(=O)c2cccc(C(F)(F)F)c2)cc1
active: [2] 5.18 µM | [13] 26.3 µM
not listed: [16] | [17]
inactive: all other assays above

O=C(CS)OCCOC(=O)CS
active: [2] 37.8 µM | [3] 19.7 µM | [11] 62.2 µM
not listed: [14] | [16] | [18] | [19]
inactive: all other assays above

[Cl][Au]([Cl])[Cl]
not listed: [14] | [16] | [17] | [18]
inactive: all other assays above

Nc1ccc2c(O)cc(S(=O)(=O)O)cc2c1
not listed: [13] | [16] | [17] | [18] | [19]
inactive: all other assays above

Nc1ccn([C@H]2CS[C@@H](CO)O2)c(=O)n1
not listed: [13] | [17] | [18] | [19]
inactive: all other assays above

CC(C)(C)c1ccc(C(=O)O)cc1
not listed: [14] | [18] | [19]
inactive: all other assays above

CCOc1ccccc1O
not listed: [14] | [16] | [18] | [19]
inactive: all other assays above

CC(C)CCCCCCCCCCCCCCC(=O)O
active: [12] 177 µM
not listed: [13] | [14] | [16] | [17] | [18] | [19]
inactive: all other assays above

C1CCCCC1
not listed: [13] | [17] | [19]
inactive: all other assays above

CC(=O)C(C)O (configuration not stated)
not listed: [14] | [16] | [18] | [19]
inactive: all other assays above
